Results as given in the supplement of paper PMC11732987, “Enantioselective OTUD7B fragment discovery through chemoproteomics screening and high-throughput optimisation” (Communications Chemistry, 2025).

Tests used:
Assay in all cases: log2 ratio of Biotin-Ahx-Ub-VS probe labelling (fragment/DMSO); higher = less target engagement (more negative = stronger competition), active = hit call of the paper (q ≤ 0.05, log2 ratio ≤ -1)
Settings in all cases: compound concentration: 200 uM; treatment time: 3 h
USP34 = USP34 (UniProt Q70CQ2)
How it was run: (§1)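 Labelled DUBs from HEK293T lysate were NeutrAvidin-enriched, digested with LysC and trypsin, and run by diaPASEF LC-MS/MS. Before that, each 495 µg sample in Tris/CHAPS/IGEPAL buffer with protease inhibitors was treated in triplicate with fragment at 200 µM or vehicle for 3 h, then with Biotin-Ahx-Ub-VS at 0.5 µM final for 1 h. Values are average log2 ratios of fragment over vehicle by unpaired t-test, based on global-median-normalised Spectronaut label-free quantities from proteins with ≥2 unique peptides.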

USP36 = molecular target: T1, USP36 (UniProt Q9P275)
T1 sequence (whole entry): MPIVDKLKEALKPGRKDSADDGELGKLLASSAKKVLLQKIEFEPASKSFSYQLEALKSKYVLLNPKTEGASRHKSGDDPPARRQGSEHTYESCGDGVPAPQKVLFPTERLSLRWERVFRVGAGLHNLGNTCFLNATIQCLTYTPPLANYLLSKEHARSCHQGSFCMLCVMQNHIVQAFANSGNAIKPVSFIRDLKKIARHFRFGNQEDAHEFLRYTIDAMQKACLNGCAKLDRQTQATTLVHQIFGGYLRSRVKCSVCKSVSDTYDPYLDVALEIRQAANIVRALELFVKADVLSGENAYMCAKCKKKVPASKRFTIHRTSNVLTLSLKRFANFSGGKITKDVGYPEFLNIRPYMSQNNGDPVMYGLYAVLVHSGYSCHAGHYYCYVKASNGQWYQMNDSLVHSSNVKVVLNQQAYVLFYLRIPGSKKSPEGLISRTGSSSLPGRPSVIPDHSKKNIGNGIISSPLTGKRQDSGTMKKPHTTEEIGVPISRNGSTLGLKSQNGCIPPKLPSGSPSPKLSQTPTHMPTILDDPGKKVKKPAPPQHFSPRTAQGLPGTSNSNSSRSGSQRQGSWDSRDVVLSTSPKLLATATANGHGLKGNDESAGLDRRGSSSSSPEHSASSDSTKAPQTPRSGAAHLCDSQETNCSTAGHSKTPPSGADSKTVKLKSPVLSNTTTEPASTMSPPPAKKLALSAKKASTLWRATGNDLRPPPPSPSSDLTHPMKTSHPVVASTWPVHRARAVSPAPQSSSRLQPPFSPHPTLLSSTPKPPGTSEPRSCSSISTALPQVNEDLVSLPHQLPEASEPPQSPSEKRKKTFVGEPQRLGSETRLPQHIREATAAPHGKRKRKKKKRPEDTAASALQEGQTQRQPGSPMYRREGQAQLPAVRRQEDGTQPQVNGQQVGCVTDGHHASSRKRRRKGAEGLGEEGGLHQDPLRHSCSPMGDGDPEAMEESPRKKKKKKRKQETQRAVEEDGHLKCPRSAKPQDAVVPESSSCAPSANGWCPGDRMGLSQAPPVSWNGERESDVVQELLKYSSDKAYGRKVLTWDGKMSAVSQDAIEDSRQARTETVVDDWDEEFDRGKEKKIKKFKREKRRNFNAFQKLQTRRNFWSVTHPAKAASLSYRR
How it was run: as §1

USP38 = molecular target: T2, USP38 (UniProt Q8NB14)
T2 sequence (whole entry): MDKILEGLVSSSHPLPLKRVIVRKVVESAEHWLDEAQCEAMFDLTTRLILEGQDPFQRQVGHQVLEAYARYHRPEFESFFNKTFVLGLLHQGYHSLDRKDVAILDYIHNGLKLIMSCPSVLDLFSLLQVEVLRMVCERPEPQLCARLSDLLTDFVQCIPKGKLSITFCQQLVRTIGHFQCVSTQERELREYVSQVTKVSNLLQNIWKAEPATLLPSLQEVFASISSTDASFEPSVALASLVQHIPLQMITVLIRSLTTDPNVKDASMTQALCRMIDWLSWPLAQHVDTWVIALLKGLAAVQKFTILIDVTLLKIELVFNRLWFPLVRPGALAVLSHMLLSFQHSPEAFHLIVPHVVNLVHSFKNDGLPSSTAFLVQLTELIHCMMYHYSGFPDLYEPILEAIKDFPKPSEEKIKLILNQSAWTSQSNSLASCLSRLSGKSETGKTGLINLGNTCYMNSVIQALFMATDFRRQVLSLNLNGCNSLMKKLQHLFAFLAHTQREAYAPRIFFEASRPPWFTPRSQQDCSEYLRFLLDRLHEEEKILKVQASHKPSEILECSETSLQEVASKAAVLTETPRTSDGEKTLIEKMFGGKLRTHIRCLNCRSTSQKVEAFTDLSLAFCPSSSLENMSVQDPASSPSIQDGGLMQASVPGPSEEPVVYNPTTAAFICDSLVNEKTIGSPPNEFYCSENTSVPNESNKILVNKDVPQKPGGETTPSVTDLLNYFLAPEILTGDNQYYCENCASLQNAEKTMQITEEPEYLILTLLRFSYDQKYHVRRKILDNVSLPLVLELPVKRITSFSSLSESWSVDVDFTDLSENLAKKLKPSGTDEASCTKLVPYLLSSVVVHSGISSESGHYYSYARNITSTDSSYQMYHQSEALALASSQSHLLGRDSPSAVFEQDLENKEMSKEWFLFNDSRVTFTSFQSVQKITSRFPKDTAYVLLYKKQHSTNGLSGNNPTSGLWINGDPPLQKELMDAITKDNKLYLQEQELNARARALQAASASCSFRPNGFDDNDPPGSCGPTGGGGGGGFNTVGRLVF
How it was run: as §1

USP39 = molecular target: T3, USP39 (UniProt Q53GS9)
T3 sequence (whole entry): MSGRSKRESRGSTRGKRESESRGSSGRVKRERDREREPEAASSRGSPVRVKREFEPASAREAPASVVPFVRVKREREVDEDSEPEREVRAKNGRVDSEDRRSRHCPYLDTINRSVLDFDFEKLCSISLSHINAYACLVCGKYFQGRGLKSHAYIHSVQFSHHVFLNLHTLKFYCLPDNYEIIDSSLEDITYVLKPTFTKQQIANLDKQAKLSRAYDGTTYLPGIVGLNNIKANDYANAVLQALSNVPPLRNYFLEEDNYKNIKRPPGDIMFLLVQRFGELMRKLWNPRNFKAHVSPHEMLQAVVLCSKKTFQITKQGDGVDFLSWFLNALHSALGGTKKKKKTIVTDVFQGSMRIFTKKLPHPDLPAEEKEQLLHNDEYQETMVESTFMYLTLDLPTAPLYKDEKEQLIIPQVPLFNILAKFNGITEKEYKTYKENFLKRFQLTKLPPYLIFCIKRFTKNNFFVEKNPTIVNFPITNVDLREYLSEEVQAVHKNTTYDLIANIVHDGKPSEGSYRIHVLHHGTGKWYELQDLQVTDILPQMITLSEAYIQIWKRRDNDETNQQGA
How it was run: as §1

USP4 = molecular target: T4, USP4 (UniProt Q13107)
T4 sequence (whole entry): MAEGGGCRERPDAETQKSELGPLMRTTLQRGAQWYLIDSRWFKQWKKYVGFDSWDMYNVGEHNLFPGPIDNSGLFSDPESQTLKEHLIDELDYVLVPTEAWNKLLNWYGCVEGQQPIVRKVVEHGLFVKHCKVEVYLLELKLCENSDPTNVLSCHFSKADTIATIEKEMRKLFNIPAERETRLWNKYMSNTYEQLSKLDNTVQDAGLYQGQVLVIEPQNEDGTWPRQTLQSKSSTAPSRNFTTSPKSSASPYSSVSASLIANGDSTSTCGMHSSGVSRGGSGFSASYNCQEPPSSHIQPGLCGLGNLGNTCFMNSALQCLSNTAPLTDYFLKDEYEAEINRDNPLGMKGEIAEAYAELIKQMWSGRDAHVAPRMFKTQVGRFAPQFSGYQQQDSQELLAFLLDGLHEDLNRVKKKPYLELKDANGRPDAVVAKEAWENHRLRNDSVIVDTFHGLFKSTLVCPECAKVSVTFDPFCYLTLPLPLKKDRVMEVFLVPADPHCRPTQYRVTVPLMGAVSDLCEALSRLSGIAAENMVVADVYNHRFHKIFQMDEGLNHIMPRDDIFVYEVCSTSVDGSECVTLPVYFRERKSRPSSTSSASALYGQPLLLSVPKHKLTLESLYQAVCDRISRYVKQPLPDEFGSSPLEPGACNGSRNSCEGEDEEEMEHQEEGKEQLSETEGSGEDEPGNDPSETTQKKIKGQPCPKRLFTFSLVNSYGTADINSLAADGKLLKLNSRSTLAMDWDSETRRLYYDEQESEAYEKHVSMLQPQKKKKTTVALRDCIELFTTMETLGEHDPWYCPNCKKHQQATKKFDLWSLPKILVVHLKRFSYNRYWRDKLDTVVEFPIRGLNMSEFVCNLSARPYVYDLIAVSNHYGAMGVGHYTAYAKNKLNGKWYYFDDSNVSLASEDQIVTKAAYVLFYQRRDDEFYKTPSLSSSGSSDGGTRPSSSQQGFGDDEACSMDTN
How it was run: as §1

Measured: log2 ratio of Biotin-Ahx-Ub-VS probe labelling

Chain of USP34 (Q70CQ2 whole entry, the tested form may be a part): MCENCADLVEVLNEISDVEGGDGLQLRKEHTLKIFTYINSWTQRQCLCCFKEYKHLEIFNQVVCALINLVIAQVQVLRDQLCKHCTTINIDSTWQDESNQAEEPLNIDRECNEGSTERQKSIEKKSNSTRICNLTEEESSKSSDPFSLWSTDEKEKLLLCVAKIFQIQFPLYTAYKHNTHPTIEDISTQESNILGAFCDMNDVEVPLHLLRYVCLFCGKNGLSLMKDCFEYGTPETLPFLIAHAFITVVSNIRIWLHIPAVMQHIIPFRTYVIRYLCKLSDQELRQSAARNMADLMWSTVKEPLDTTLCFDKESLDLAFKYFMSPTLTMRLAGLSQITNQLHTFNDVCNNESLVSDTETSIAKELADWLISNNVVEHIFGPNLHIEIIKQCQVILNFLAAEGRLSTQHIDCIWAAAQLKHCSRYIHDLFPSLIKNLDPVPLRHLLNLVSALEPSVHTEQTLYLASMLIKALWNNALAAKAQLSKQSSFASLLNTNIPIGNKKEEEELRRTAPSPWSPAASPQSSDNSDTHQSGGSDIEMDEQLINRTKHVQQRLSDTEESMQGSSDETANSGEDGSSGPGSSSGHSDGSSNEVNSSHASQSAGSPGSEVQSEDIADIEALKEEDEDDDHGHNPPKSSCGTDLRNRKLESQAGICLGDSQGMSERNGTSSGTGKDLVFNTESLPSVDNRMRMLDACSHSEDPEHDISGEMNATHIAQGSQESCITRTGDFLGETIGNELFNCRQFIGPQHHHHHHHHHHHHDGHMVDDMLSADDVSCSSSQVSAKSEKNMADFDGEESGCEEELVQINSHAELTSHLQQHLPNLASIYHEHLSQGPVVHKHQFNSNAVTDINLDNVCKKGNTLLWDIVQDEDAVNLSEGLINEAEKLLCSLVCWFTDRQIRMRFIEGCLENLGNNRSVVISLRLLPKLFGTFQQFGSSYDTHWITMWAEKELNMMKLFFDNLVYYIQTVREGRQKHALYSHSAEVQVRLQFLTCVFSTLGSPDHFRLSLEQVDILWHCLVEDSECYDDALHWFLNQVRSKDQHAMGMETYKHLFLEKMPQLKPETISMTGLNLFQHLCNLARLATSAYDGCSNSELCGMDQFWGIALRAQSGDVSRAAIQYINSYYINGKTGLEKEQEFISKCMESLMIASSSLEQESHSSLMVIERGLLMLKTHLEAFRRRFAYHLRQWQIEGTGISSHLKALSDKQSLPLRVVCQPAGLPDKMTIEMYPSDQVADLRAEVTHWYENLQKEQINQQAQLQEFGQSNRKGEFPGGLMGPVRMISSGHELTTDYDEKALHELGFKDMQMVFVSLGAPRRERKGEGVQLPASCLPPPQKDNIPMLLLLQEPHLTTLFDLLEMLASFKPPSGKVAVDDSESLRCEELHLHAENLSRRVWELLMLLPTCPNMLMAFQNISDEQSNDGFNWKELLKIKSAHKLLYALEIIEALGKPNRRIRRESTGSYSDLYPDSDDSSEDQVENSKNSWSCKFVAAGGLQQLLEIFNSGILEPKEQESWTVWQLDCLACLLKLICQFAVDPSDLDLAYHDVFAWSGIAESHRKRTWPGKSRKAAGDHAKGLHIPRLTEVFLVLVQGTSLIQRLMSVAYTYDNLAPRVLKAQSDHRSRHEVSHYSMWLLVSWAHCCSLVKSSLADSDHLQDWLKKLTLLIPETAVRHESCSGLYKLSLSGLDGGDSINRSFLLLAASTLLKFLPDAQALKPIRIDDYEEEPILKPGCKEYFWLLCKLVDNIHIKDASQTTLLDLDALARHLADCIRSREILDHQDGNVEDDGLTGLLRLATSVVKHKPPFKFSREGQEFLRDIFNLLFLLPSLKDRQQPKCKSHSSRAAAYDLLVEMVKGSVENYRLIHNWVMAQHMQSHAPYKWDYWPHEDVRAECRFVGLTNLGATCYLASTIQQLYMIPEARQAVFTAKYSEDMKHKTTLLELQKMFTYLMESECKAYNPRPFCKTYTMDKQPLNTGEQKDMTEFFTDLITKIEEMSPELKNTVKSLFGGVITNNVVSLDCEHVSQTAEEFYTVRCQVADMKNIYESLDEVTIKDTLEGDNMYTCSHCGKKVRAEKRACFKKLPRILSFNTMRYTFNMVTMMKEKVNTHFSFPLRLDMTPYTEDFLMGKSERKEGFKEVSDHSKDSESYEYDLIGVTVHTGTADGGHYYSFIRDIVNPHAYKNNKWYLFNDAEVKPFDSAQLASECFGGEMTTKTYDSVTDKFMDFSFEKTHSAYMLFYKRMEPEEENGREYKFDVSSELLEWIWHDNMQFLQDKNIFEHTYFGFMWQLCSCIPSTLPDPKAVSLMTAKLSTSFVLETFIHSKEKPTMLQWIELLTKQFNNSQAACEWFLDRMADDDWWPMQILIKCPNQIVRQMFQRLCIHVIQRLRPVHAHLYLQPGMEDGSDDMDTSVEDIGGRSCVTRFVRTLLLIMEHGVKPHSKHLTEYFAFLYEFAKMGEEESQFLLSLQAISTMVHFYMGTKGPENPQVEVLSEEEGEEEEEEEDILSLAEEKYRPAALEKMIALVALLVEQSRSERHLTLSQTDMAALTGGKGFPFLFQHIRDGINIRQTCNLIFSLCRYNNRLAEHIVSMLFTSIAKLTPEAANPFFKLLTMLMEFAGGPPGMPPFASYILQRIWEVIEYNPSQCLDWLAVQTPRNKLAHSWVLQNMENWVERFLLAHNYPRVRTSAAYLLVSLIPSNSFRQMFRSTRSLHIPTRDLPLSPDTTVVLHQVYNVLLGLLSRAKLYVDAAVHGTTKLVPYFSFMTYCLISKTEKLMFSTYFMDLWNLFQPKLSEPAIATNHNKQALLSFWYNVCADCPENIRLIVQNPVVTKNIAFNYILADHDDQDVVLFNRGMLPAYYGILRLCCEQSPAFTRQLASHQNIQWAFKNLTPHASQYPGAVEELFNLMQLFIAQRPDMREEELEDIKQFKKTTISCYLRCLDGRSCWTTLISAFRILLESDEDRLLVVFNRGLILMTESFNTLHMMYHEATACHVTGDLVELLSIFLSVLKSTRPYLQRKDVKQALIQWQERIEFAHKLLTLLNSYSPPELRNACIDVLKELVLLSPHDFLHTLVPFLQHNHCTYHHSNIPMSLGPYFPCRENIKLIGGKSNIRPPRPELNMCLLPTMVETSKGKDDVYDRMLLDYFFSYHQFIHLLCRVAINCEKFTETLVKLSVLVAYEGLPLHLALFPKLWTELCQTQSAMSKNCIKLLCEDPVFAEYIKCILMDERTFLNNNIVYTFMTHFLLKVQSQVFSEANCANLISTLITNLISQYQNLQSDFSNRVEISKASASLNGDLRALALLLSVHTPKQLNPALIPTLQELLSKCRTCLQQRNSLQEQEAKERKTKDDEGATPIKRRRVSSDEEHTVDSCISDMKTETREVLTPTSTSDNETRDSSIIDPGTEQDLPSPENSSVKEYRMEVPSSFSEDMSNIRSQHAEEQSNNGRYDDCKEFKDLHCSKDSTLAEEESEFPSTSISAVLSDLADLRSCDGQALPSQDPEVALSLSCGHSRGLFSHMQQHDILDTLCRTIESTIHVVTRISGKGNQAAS

Cl.O=C(CCl)N1CCn2cncc2C1
inactive: USP34 -0.401 | USP36 -0.24 | USP38 -0.142 | USP39 -0.167 | USP4 -0.285
